Records with an inconclusive call do not appear. Activity calls are given as the source filed them. Unless noted, calls come from the whole dose curve; as a rule, active = well fitted curve in the direction sought with a large enough effect in the repeat runs; inconclusive = weak or mixed curves; inactive = no such curve, though single readings can be large; an effect the other way counts as inactive or inconclusive.
Key:
[1] = target: Thyrotropin receptor (Homo sapiens) (UniProt P16473); assay: qHTS assay to identify small molecule agonists of the thyroid stimulating hormone receptor (TSHR) signaling pathway (AID 1224843; calls by dose curve; note: nearly all actives have a fitted effect of over 45% in size)
Method in brief: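 HEK293 cells stably bearing the thyrotropin receptor were plated at 800 cells/well and challenged with compound (30 min, RT). Accumulated cAMP was quantified via cAMP-d2 competing for cryptate-tagged antibody.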

[2] = qHTS assay to identify small molecule agonists of the hypoxia (HIF-1) signaling pathway - cell viability counter screen (AID 1224844; calls by dose curve; note: nearly all actives have a fitted effect of over 50% in size)
Method in brief: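 HRE-bla ME-180 cells, 2,000/well in 0.5% dialyzed FBS medium, treated 17 h at 37C with compounds. Viability read in the same wells as the bla reporter, by CellTiter-Glo luminescence after 30 min at room temperature.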

[3] = qHTS assay to identify small molecule agonists of H2AX (AID 1224845; active = well fitted activation curve with a large enough effect in the signal ratio in the repeat runs, not every such curve was filed as active; the % refers to the signal ratio)
Method in brief: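 Phospho-H2AX Ser139 measured by HTRF (ex 320 nm; em 665 and 620 nm) after 24 hr antibody incubation. Compounds, 15 concentrations, 0.76% DMSO, were applied to CHO-K1 cells for 3hr at 37C before lysis.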

[4] = qHTS RealTime-Glo MT Cell Viability Assay in HepG2 cells - 24 hour (AID 1224867); note: nearly all actives have a fitted effect of over 50% in size
Method in brief: (§1)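 Cells + NanoLuc/prosubstrate dispensed (600 cells/well) → 5 h at 37 C/5% CO2 → compounds in DMSO transferred → 40 h incubation at 37 C, luminescence read at 0, 8, 16, 24, 32, 40 h.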

[5] = qHTS RealTime-Glo MT Cell Viability Assay in HEK293 cells - 32 hour (AID 1224868); note: top concentration of the series differs between compounds; nearly all actives have a fitted effect of over 50% in size
Method in brief: (§2)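 Tox21 10K qHTS, HEK293, 600 cells/well, RealTime-Glo reagent co-dispensed with cells; 5 h preincubation, compound by pintool, 37 C, luminescence at 0–40 h.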

[6] = A CellTox Green Cytotoxicity Assay to monitor cytotoxicity in HEK293 cells - 0 hour (AID 1224869); note: nearly all actives have a fitted effect of over 50% in size
Method in brief: (§3)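 HEK293 cells, 600/well, were preincubated 5 hours and then exposed to compounds at 37 C for up to 40 hours. A cell-impermeant cyanine dye staining dead-cell DNA was read by fluorescence at 0, 8, 16, 24, 32 and 40 h time points.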

[7] = qHTS RealTime-Glo MT Cell Viability Assay in HepG2 cells - 40 hour (AID 1224870); note: nearly all actives have a fitted effect of over 50% in size
Method in brief: (§4)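 Real-time viability: cells seeded at 600 per well together with NanoLuc and cell-permeant prosubstrate, compounds added after 5 h incubation. Luminescence tracked at 0, 8, 16, 24, 32 and 40 h of exposure.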

[8] = A CellTox Green Cytotoxicity Assay to monitor cytotoxicity in HEK293 cells - 40 hour (AID 1224871); note: nearly all actives have a fitted effect of over 45% in size
Method in brief: as §3

[9] = qHTS RealTime-Glo MT Cell Viability Assay in HEK293 cells - 16 hour (AID 1224872)
Method in brief: as §2

[10] = qHTS RealTime-Glo MT Cell Viability Assay in HepG2 cells - 8 hour (AID 1224873); note: nearly all actives have a fitted effect of over 55% in size
Method in brief: as §4

[11] = qHTS RealTime-Glo MT Cell Viability Assay in HEK293 cells - 40 hour (AID 1224874); conditions: RealTime-Glo luminescence; max response: hits give low values; note: nearly all actives have a fitted effect of over 50% in size
Method in brief: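 600 cells/well were plated with the nonlytic NanoLuc/prosubstrate reagent, pre-incubated 5 h, then given 23 nL of compound in DMSO. Incubation at 37 C for 40 h, with luminescence from viable-cell-reduced substrate read repeatedly from 0 h.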

[12] = A CellTox Green Cytotoxicity Assay to monitor cytotoxicity in HEK293 cells - 24 hour (AID 1224875); note: nearly all actives have a fitted effect of over 45% in size
Method in brief: as §3

[13] = A CellTox Green Cytotoxicity Assay to monitor cytotoxicity in HepG2 cells - 16 hour (AID 1224876); note: nearly all actives have a fitted effect of over 45% in size
Method in brief: (§5)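 HepG2 cells, 600/well, preincubated 5 h with CellTox Green dye, then exposed to Tox21 compounds in DMSO at 37 C for up to 40 h. Dead-cell DNA fluorescence read at the indicated time point.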

[14] = qHTS RealTime-Glo MT Cell Viability Assay in HepG2 cells - 32 hour (AID 1224877); note: nearly all actives have a fitted effect of over 55% in size
Method in brief: as §1

[15] = A CellTox Green Cytotoxicity Assay to monitor cytotoxicity in HepG2 cells - 24 hour (AID 1224878); note: nearly all actives have a fitted effect of over 45% in size
Method in brief: as §5

[16] = A CellTox Green Cytotoxicity Assay to monitor cytotoxicity in HepG2 cells - 40 hour (AID 1224879); note: nearly all actives have a fitted effect of over 40% in size
Method in brief: as §5

[17] = qHTS assay to identify small molecule agonists of the hypoxia (HIF-1) signaling pathway (AID 1224846; active = well fitted activation curve with a large enough effect in the signal ratio in the repeat runs, not every such curve was filed as active; the % refers to the signal ratio)
Method in brief: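 HRE-bla ME-180 beta-lactamase reporter cells in medium with 0.5% dialyzed FBS, pre-incubated 5 h then exposed to compounds 17 h at 37C, 5% CO2; reporter induction read with CCF4-AM FRET substrate.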

[18] = qHTS assay to identify small molecule agonists of H2AX - cell viability counter screen (AID 1224847; calls by dose curve;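 note: wild-type CHO-K1 cells; top concentration of the series differs between compounds; nearly all actives have a fitted effect of over 30% in size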)
Method in brief: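 CHO-K1 cells plated overnight at 37C, then exposed 3 h at 37C to compounds at 15 concentrations (0.76% DMSO final). Viability by CellTiter-Glo luminescence after 30 min at room temperature.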

[19] = qHTS assay to identify small molecule antagonists of the estrogen related receptor (ERR) signaling pathway from Tox21 library (AID 1224848); note: nearly all actives have a fitted effect of over 50% in size
Method in brief: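 Reading was by luminescence 30 min after ONE-Glo addition. Before that, ERR cells at 2,000 per well had rested 6 h at 37 C/5% CO2 and then received pin-tooled compounds in DMSO for 18 h at 37 C.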

[20] = qHTS assay to identify small molecule agonists of the estrogen related receptor (ERR) signaling pathway from Tox21 library (AID 1224849; calls by dose curve; note: nearly all actives have a fitted effect of over 15% in size); conditions: ERR reporter cell line, ONE-Glo luciferase, 18 h; at 92.4 µM (top of the series) unless noted
Method in brief: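 ERR reporter cells (NTP line) pre-incubated 6 hours at 37 C, then exposed to compounds for 18 hours at 37 C. ONE-Glo luciferase luminescence was read after 30 minutes at room temperature.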
% is set by controls: 0 for no effect and ±100 for the full control effect.

Sequence of Thyrotropin receptor (Homo sapiens) (P16473 whole entry, looked up): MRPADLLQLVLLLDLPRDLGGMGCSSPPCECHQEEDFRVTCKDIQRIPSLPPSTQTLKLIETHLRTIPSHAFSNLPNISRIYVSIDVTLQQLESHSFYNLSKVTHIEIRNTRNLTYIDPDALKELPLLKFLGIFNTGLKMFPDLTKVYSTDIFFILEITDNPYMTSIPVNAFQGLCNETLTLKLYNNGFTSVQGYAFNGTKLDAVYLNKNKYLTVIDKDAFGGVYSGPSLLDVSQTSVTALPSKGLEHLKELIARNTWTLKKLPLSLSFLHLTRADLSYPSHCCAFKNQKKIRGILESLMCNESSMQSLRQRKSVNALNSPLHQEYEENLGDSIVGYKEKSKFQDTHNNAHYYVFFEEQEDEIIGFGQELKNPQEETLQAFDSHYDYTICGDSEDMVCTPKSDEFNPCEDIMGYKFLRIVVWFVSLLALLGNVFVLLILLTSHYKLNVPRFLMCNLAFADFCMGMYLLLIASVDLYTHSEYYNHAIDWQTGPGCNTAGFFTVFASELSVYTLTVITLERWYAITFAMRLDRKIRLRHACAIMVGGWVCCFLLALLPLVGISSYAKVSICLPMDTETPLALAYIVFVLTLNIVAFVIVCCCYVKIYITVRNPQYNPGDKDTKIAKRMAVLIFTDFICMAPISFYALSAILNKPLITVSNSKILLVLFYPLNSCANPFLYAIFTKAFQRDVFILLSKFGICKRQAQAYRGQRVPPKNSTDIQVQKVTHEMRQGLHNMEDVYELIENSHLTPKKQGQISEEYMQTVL

CN1[C@@H]2CC[C@H]1CC(OC(=O)c1c[nH]c3ccccc13)C2 (stereo not given in full)
inactive: Potency [1] | Potency [2] | Potency [3] | Potency [4] | Potency [5] | Potency [6] | Potency [7] | Potency [8] | Potency [9] | outcome [10] | max response [11] 4.75% | Potency [12] | Potency [13] | Potency [14] | Potency [15] | Potency [16]

CCOc1ccc(NC(N)=O)cc1
inactive: Potency [2] | Potency [3] | outcome [17] | Potency [18] | Potency [19] | activity change, positive = activation [20] 1.88% | Potency [4] | Potency [5] | Potency [6] | Potency [7] | Potency [8] | Potency [9] | outcome [10] | max response [11] 4.66% | Potency [12] | Potency [13] | Potency [14] | Potency [15] | Potency [16]

CC1(C)O[C@@H]2C[C@H]3[C@@H]4CCC5=CC(=O)CC[C@]5(C)[C@@]4(F)[C@@H](O)C[C@]3(C)[C@]2(C(=O)CCl)O1
inactive: Potency [1] | Potency [3] | Potency [18] | Potency [4] | Potency [6] | Potency [7] | Potency [8] | Potency [9] | outcome [10] | Potency [12] | Potency [13] | Potency [14] | Potency [16]

O=C(C(Cl)Cl)N1CCOC12CCCCC2
inactive: Potency [2] | Potency [3] | outcome [17] | Potency [18] | Potency [19] | activity change, positive = activation [20] -5.71% | Potency [4] | Potency [5] | Potency [6] | Potency [7] | Potency [8] | Potency [9] | outcome [10] | max response [11] 12.9% | Potency [12] | Potency [13] | Potency [14] | Potency [15] | Potency [16]

COc1nc(C)nc(NC(=O)NS(=O)(=O)c2ccccc2OCCCl)n1
inactive: Potency [2] | Potency [3] | outcome [17] | Potency [18] | Potency [19] | activity change, positive = activation [20] -0.581% | Potency [4] | Potency [5] | Potency [6] | Potency [7] | Potency [8] | Potency [9] | outcome [10] | max response [11] 6.36% | Potency [12] | Potency [13] | Potency [14] | Potency [15] | Potency [16]

CN1CCN(c2c(F)cc3c(=O)c(C(=O)O)cn4c3c2SCC4)CC1
inactive: Potency [1] | Potency [2] | outcome [17] | Potency [18] | Potency [4] | Potency [5] | Potency [6] | Potency [7] | Potency [8] | Potency [9] | outcome [10] | max response [11] 6.23% | Potency [12] | Potency [13] | Potency [14] | Potency [15] | Potency [16]

CCNCCO
inactive: Potency [1] | Potency [2] | outcome [17] | Potency [18] | Potency [4] | Potency [5] | Potency [6] | Potency [7] | Potency [8] | Potency [9] | outcome [10] | max response [11] 9.13% | Potency [12] | Potency [13] | Potency [14] | Potency [15] | Potency [16]
